Measured values from PubChem BioAssay AID1508624 (National Center for Advancing Translational Sciences (NCATS), 2021).
Among all 48,000 compounds or so, about 120 (0.25%) were called active. A call without a number means that no potency is given here. About 4% were inconclusive and are not listed. The call rests on the fitted dose curve; in most records, active means well fitted activation curve with a large enough effect; inconclusive means small, poorly fitted or top-dose-only effect, or another doubt; inactive means no such curve, though single readings can be large or run the other way. Many of the other results were omitted from the sample, so actives are more common in it than they were.

test: Primary qHTS for Identification of Small Molecule Activators of Huntingtin-Antisense Promoter Activity; settings: HEK293 HTT-AS promoter firefly luciferase reporter (activity 0% = vehicle and -100% = no light), 24 h; series mostly up to 57.5 µM; further: nearly all actives have a fitted effect of over 55% in size
Source text: Assay Provider: Russell L. Margolis M.D.
Department Neurology, Johns Hopkins University School of Medicine, Baltimore, MD
Huntington's Disease (HD) is a neurodegenerative disorder caused by a CAG repeat expansion in exon 1 of huntingtin (HTT). While there are currently no disease-modifying treatments for HD, recent efforts have focused on development of nucleotide-based therapeutics to lower HTT expression. As an alternative to siRNA or oligonucleotide methods, we hypothesized that suppression of HTT expression might be accomplished by small molecules that either (1) directly decrease HTT expression by suppressing HTT promoter activity or (2) indirectly decrease HTT expression by increasing the promoter activity of HTT-AS, the gene antisense to HTT that appears to inhibit expression of HTT.
We developed and employed a high throughput screen for modifiers of HTT and HTT-AS promoter activity using luminescent reporter HEK293 cells; of the 52,041 compounds tested, we identified 898 replicable hits. We used a rigorous stepwise approach to assess compound toxicity and the capacity of the compounds to specifically lower huntingtin protein in 5 different cell lines, including HEK293 cells, HD lymphoblastoid cells, mouse primary neurons, HD iPSCs differentiated into cortical-like neurons, and HD hESCs. We found no compounds which were able to lower huntingtin without lowering cell viability in all assays, though the potential efficacy of a few compounds at non-toxic doses could not be excluded.
SEQUENCE No. (1, 2, 3, etc.); […] (e.g., Cells, Incubation, Reagent, etc.); VALUE and DESCRIPTION.
1; Reagent; 4 uL; 2,500 Hek293 luciferase reporter cells per wells
3; Compound; 23 nL; Control inhibitor / compound library
5; Reagent; 2.5 uL; Firefly Luc reagent; Dual-Glo Luciferase Reporter Assay System (Promega)
6; Time; 10 min; room temperature incubation
7; Detection; Luminescence; FLuc
NOTES (numbers refer to sequence above)
1; High-throughput screening, measuring luminescence from a Hek293 luciferase reporter, was performed in 1,536 well white-walled tissue-culture treated plates. 2,500 cells were plated in 4 µL of Opti-MEM per well using a Multidrop Combi Reagent Dispenser (ThermoFisher).
2; Assay plates were cultured for 24 hours.
3; Control inhibitor (PTC124; final concentration of 50 uM) and compound library (at final concentrations of 460 nM - 57.5 uM) were added to the assay plate using the Kalypsis Pintool Robotic System equipped with 1536 pinheads.
4; Cells were then incubated for 24 hours at 37 degrees C prior to luminescence measurements.
5; In all cases, luminescence was measured using the Dual-Glo Luciferase Reporter Assay System (Promega) following the manufacturer's instructions.
6; Room temperature incubation.
7; Luminescence signal was obtained using the PerkinElmer ViewLux plate reader. Results were normalized to vehicle control (0% activity) and zero RLU (-100% activity).
Potency means the concentration at half of the fitted maximal effect.

Compound	activity change, positive = activation	Potency
COc1ccc(C)cc1-n1c(-c2ccc(C)cc2)cc2c1CC(C)(C)CC2=O	inactive	
COc1ccc(-c2nc3ccc(C(=O)NCc4ccc(C)cc4)cc3nc2-c2ccc(OC)cc2)cc1	inactive	
O=C(CN1CCSc2ccccc21)N1CCN(c2ccccc2)CC1	inactive	
COc1ccc2c(c1)c(N1CCCC1=O)c(C(=O)Nc1ccccc1C(F)(F)F)n2C	inactive	
CCn1cc(C(=O)N2CCN(c3cc(C)ccc3C)CC2)c(=O)c2cc(S(=O)(=O)N(C)C3CCCCC3)ccc21	inactive	
Cc1cc(C)c(NC(=O)Cn2c(SCC(=O)NCc3ccccc3)nc3ccccc32)c(C)c1	inactive	
CCOC(=O)c1cccc(NS(=O)(=O)c2cn(C)c(C)n2)c1	inactive	
COc1ccc(Cn2c(=O)c3oc4ccccc4c3n(CC(=O)Nc3ccc(F)cc3F)c2=O)cc1	inactive	
CCCNC(=O)C1CCN(c2nc3ccc(C)cc3[nH]2)CC1	inactive	
COc1cc2[nH]c(=O)n(Cc3ccc(C(=O)NCc4ccc(C)cc4)cc3)c(=O)c2cc1OC	inactive	
CC[C@]12C=CCN3CC[C@@]4(c5cc([C@@]6(C(=O)OC)C[C@H]7C[C@@H](C(C)(F)F)CN(Cc8c6[nH]c6ccccc86)C7)c(OC)cc5N(C)[C@H]4[C@@](O)(C(=O)OC)[C@H]1OC(C)=O)[C@@H]32	inactive	
COc1ccc(CC(=O)N2CC(=O)Nc3ccc(Br)cc3C2c2ccc(F)cc2)cc1OC (stereo not given)	inactive	
Cc1ccc(-c2noc(-c3nnn(-c4cccc(C(F)(F)F)c4)c3N)n2)cc1	inactive	
COc1cccc(C(c2c(O)cc(C)n(Cc3ccco3)c2=O)N2CCN(c3ccccc3)CC2)c1 (stereo not given)	inactive	
CCOC(=O)c1c(NC(=O)Cc2coc3ccc(CC)cc23)sc2c1CCC2	inactive	
O=C(Nc1ccc(C(=O)OCc2cc(=O)n3nc(C4CC4)sc3n2)cc1)c1ccc(F)cc1	inactive	
Cc1ccccc1Cn1nc(C)c(NC(=O)c2cc(-c3ccc(F)cc3)on2)c1C	inactive	
Cc1ccc(NC(=O)CSc2nc3c([nH]c4ccccc43)c(=O)n2-c2ccccc2)cc1Cl	inactive	
Cc1ccc(CNS(=O)(=O)c2ccc(-c3cc(C(F)(F)F)on3)s2)cc1	inactive	
O=C(CN1C(=O)COc2ccc(S(=O)(=O)N3CCOCC3)cc21)N1CCN(c2cccc(Cl)c2)CC1	inactive	
COc1ccc(-c2nc3sc(CCNC(=O)C(C)(C)C)c(C)n3n2)cc1	inactive	
Cc1ccc(C)c(N2CCN(c3ccc4cc(S(=O)(=O)N5CCC(C)CC5)ccc4n3)CC2)c1	inactive	
Cc1ccc2nc(CNC(=O)c3ccccc3)[nH]c2c1		4.47 µM (active)
Cc1cc(Br)ccc1NC(=O)Cn1cnc2sc(C)c(S(=O)(=O)N3CCN(C)CC3)c2c1=O	inactive	
COc1ccc(Cn2c(C(=O)O)c(CNCc3cccc(OC)c3)c3ccc(C)cc32)cc1	inactive	
